Where “and” joins values, the source holds several entries; their conditions need not be identical. Identical values can stand only once. Records with an inconclusive call do not appear. A structure can be active in one record and inactive in another. Calls of active or inactive are those of the source. Rule for the calls, unless noted: active = hit-call score of the fitted dose curve at least 0.9, where 1 is the maximum; inconclusive = response in the unintended direction; inactive = score below 0.9.
Columns and labels:
[1] = target: human Peroxisome Proliferator-activated Receptor delta (PPARd), PPARD (gene 5467) (UniProt Q03181); experiment: ATG_PPARd_TRANS: Attagene TRANS-FACTORIAL HepG2 Assay for human Peroxisome Proliferator-activated Receptor delta (PPARd) (AID 2283002)
Method in brief: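 Read-out: reporter mRNA induction, quantified by fluorescent RT-PCR products resolved by capillary electrophoresis. Human HepG2 liver cells carried transiently transfected Gal4-UAS reporter constructs with chimeric NR-Gal4 fusions. Cells were dosed for 24 h; DMSO served as baseline.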

[2] = read-out: Intercellular Adhesion Molecule 1 (ICAM1), ICAM1 (gene 3383); experiment: BSK_3C_ICAM1: BioMAP Diversity Plus: 3C Assay for Intercellular Adhesion Molecule 1 (ICAM1) Biomarker Activity (AID 2283003; active = hit-call score of the fitted dose curve at least 0.9, where 1 is the maximum; inactive = score below 0.9); settings: primary human endothelial cells (HUVEC); actives raise or lower the signal
Method in brief: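 Primary human umbilical vein endothelial cells in the BioMAP 3C system were exposed to chemicals for 24 h, then ICAM-1 was quantified by ELISA. Activity was fitted bidirectionally against the DMSO negative control baseline.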

[3] = target: Retinoic acid receptor alpha (Homo sapiens) (UniProt P10276); experiment: ATG_RARa_TRANS: Attagene TRANS-FACTORIAL HepG2 Assay for human Retinoic Acid Receptor alpha (RARa) (AID 2283005)
Method in brief: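 HepG2 transiently transfected with multiplex GAL4-UAS reporter units including a human RARa–GAL4 chimera; 24 h compound exposure. Reporter mRNA quantified by RT-PCR, 6-FAM labeling and capillary electrophoresis; gain of signal versus DMSO.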

[4] = BSK_3C_Proliferation: Cell Proliferation Assessment in the BioMAP Diversity Plus: 3C Assay (AID 2283006; active = hit-call score of the fitted dose curve at least 0.9, where 1 is the maximum; inactive = score below 0.9;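 for AC50: potency may reflect either rise or fall in cell number versus DMSO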); settings: primary human endothelial cells (HUVEC)
Method in brief: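 Human umbilical vein endothelial cells were grown sub-confluent and exposed to chemical for 48 h, then fixed with 10% TCA and stained with 0.1% sulforhodamine B; absorbance at 560 nm gave relative cell number, fitted bidirectionally against DMSO baseline.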

[5] = target: Peroxisome proliferator-activated receptor gamma (Homo sapiens) (UniProt P37231); experiment: ATG_PPARg_TRANS: Attagene TRANS-FACTORIAL HepG2 Assay for human Peroxisome Proliferator-activated Receptor-gamma (PPARg) (AID 2283007)
Method in brief: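 Liver-derived HepG2 cells expressing an exogenous NR-Gal4 chimera alongside GAL4-UAS reporter genes; 24 h exposure. Fluorescence of reporter RT-PCR products, separated by capillary electrophoresis, gives mRNA induction relative to DMSO.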

[6] = target: Nuclear receptor subfamily 1 group I member 2 (Homo sapiens) (UniProt O75469); experiment: ATG_PXR_TRANS: Attagene TRANS-FACTORIAL HepG2 Assay for human Pregnane X Receptor (PXR) (AID 2283008)
Method in brief: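 Fluorescence intensity of FAM-labelled, HpaI-digested reporter amplicons, separated by capillary electrophoresis, quantifies induction. HepG2 cells with PXR-Gal4 trans-reporter system were exposed 24 h; DMSO defines baseline.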

[7] = target: human RAR-related Orphan Receptor beta (RORb), RORB (gene 6096) (UniProt Q92753); experiment: ATG_RORb_TRANS: Attagene TRANS-FACTORIAL HepG2 Assay for human RAR-related Orphan Receptor beta (RORb) (AID 2283010);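 for AC50: potency for increased reporter mRNA meaning activation of RORb-Gal4 chimera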
Method in brief: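 HepG2 cells were transiently transfected with multiplexed GAL4-UAS reporter units expressing chimeric nuclear receptor–GAL4 proteins, then dosed for 24 h. Reporter mRNA was quantified by RT-PCR with fluorescent labelling and capillary electrophoresis; gain of signal was fitted relative to DMSO.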

[8] = target: Retinoic acid receptor RXR-alpha (Homo sapiens) (UniProt P19793); experiment: ATG_RXRa_TRANS: Attagene TRANS-FACTORIAL HepG2 Assay for human Retinoid X Receptor alpha (RXRa) (AID 2283012)
Method in brief: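 HepG2 cells transiently transfected with multiplexed GAL4-UAS reporter units and chimeric NR-GAL4 fusions, dosed 24 h. Reporter mRNA measured by RT-PCR, FAM labelling, HpaI digestion and capillary electrophoresis; gain-of-signal fitted relative to DMSO baseline.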

[9] = target: human Retinoic Acid Receptor gamma (RARg), RARG (gene 5916) (UniProt P13631); experiment: ATG_RARg_TRANS: Attagene TRANS-FACTORIAL HepG2 Assay for human Retinoic Acid Receptor gamma (RARg) (AID 2283009)
Method in brief: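 HepG2 cells transiently transfected with multiplexed reporter units expressing chimeric RARg-GAL4 and GAL4-UAS-driven reporters; 24 h compound exposure. Reporter mRNA quantified by RT-PCR with fluorescent labelling and capillary electrophoresis; gain-of-signal fitted relative to DMSO baseline.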

[10] = target: human RAR-related Orphan Receptor gamma (RORg), RORC (gene 6097) (UniProt P51449); experiment: ATG_RORg_TRANS: Attagene TRANS-FACTORIAL HepG2 Assay for human RAR-related Orphan Receptor gamma (RORg) (AID 2283011);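 for AC50: potency for induction of reporter transcripts above DMSO so activators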
Method in brief: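 Transient MRTU transfection of HepG2 (TRANS format, exogenous NR-Gal4 chimera). 24 h dosing. Total RNA → oligo(dT) RT → PCR → 6-FAM labelling → HpaI cut → CE. Gain vs DMSO.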

Measured: AC50

Sequence of human Peroxisome Proliferator-activated Receptor delta (PPARd), PPARD (gene 5467) (Q03181 whole entry, looked up, the tested form may be a part): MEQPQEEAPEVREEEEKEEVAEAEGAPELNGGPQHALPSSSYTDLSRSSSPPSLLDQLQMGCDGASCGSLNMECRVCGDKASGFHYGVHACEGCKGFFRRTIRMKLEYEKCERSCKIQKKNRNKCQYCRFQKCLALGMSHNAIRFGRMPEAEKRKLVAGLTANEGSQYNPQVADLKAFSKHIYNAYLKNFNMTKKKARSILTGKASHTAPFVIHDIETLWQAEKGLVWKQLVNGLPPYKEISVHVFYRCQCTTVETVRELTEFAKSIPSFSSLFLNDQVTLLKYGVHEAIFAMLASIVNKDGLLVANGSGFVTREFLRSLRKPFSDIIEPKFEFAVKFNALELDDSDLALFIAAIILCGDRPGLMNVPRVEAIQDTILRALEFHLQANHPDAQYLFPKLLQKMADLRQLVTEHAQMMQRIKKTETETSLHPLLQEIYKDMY
Sequence of Peroxisome proliferator-activated receptor gamma (Homo sapiens) (P37231 whole entry, looked up, the tested form may be a part): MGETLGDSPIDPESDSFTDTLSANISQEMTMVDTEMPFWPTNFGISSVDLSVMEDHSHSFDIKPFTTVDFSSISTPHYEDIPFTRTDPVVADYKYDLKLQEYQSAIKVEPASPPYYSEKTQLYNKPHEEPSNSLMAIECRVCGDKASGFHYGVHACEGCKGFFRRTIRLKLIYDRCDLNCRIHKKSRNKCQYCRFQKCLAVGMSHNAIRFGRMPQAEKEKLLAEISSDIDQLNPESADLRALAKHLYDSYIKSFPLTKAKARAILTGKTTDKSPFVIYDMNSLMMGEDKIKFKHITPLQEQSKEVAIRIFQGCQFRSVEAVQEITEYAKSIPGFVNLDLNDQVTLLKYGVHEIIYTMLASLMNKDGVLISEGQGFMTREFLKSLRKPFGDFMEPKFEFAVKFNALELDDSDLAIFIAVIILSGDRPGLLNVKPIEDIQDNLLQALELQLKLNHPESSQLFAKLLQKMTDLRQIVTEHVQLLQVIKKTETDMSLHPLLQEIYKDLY
Sequence of Nuclear receptor subfamily 1 group I member 2 (Homo sapiens) (O75469 whole entry, looked up, the tested form may be a part): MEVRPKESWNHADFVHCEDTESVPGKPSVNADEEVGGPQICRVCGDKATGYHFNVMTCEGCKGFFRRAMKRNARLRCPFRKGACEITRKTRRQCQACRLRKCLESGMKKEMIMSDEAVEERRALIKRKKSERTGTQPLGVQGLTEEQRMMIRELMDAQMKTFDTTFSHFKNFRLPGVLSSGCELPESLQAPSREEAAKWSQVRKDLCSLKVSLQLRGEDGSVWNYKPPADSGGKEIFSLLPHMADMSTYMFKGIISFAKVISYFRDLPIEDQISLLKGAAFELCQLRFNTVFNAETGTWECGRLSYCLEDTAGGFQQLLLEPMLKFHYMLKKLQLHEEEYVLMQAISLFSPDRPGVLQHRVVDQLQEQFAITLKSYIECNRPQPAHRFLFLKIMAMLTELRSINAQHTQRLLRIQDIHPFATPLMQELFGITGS
Sequence of human RAR-related Orphan Receptor gamma (RORg), RORC (gene 6097) (P51449 whole entry, looked up, the tested form may be a part): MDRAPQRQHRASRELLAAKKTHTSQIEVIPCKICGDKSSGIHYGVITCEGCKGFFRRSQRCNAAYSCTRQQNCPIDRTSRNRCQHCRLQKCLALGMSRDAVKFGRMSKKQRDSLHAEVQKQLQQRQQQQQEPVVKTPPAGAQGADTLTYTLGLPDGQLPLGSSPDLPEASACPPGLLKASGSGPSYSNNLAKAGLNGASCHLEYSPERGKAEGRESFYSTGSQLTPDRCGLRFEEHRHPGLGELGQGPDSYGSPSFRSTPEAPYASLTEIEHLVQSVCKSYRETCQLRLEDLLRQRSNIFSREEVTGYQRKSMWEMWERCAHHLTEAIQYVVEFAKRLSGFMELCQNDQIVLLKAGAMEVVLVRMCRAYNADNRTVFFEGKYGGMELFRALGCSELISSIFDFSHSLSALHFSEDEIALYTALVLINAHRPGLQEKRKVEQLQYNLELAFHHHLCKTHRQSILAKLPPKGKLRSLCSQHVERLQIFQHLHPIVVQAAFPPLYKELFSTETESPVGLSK
Sequence of Retinoic acid receptor RXR-alpha (Homo sapiens) (P19793 whole entry, looked up, the tested form may be a part): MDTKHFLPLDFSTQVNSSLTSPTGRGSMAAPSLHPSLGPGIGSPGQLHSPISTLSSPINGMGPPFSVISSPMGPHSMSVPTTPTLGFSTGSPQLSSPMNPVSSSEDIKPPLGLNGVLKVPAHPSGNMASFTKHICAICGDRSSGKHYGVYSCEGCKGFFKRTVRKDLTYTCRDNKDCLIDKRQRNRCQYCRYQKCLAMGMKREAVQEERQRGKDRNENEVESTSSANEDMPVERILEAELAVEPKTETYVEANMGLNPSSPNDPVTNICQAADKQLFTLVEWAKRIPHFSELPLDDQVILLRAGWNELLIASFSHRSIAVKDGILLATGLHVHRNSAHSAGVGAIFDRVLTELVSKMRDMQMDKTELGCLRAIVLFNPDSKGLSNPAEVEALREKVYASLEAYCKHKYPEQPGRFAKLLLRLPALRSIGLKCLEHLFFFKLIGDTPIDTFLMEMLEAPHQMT
Sequence of human Retinoic Acid Receptor gamma (RARg), RARG (gene 5916) (P13631 whole entry, looked up, the tested form may be a part): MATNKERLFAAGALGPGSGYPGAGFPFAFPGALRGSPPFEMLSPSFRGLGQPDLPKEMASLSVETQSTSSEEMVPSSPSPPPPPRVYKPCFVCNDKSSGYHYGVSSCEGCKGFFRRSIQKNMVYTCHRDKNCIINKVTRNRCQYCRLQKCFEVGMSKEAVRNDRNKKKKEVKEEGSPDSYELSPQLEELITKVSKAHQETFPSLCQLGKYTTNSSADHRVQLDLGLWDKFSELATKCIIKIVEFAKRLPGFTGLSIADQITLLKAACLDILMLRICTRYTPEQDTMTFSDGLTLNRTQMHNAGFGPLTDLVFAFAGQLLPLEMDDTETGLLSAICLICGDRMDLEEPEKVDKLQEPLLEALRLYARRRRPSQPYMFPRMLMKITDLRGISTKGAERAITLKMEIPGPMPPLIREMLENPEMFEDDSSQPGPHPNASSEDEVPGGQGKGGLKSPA
Sequence of Retinoic acid receptor alpha (Homo sapiens) (P10276 whole entry, looked up, the tested form may be a part): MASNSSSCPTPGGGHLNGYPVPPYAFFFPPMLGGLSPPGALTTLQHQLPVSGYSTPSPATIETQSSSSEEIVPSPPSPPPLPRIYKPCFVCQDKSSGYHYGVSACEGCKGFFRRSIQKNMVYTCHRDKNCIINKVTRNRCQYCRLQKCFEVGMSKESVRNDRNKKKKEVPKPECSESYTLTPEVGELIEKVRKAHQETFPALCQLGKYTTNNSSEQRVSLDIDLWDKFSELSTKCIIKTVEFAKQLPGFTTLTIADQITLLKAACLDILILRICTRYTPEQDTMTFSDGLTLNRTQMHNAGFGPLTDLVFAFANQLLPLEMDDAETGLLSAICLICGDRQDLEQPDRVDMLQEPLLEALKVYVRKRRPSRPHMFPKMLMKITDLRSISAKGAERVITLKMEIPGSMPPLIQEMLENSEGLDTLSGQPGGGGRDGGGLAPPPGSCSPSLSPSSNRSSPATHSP
Sequence of human RAR-related Orphan Receptor beta (RORb), RORB (gene 6096) (Q92753 whole entry, looked up, the tested form may be a part): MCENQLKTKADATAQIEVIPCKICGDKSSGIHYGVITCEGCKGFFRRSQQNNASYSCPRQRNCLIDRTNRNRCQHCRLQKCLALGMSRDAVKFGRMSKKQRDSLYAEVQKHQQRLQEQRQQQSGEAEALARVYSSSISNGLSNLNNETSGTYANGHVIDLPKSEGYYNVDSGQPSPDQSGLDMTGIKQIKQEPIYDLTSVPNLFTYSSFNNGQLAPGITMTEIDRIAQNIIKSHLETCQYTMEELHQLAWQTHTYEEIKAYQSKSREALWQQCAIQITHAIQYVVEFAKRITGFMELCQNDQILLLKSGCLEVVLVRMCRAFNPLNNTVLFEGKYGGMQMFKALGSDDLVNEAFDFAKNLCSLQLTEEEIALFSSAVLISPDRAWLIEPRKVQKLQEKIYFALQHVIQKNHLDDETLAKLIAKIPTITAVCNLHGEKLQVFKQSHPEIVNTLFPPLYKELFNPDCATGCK

c1ccc2n[nH]nc2c1
inactive: [1] | [2] | [3] | [4] | [5] | [6] | [7] | [8]

Cc1cccc2ccccc12
inactive: [1] | [2] | [3] | [4] | [5] | [6] | [9] | [7] | [10] | [8]

CCCCCCCC[Si](OCC)(OCC)OCC
active: [4] 18.4 µM
inactive: [1] | [2] | [3] | [5] | [9] | [7] | [8]

CCN(Cc1cccc(S(=O)(=O)O)c1)c1ccc(C(=C2C=CC(=[N+](CC)Cc3cccc(S(=O)(=O)O)c3)C=C2)c2ccccc2S(=O)(=O)[O-])cc1
inactive: [1] | [2] | [4] | [5] | [6] | [7] | [8]

CC(C)(C)c1csc(-c2cc3cc(OCc4ccccc4CC(=O)O)ccc3o2)n1
active: [4] 18.1 µM | [5] 1.51 µM
inactive: [1] | [2] | [6] | [8]

c1ccc(C[n+]2cccc3ccccc32)cc1
inactive: [1] | [2] | [4] | [5] | [6] | [9] | [8]

Cc1ncc(CO)c(CO)c1O
inactive: [1] | [2] | [4] | [5] | [6] | [10] | [8]

Cc1oc2c(NC(=O)c3c(Cl)cccc3Cl)cccc2c1C(C)(C)O
inactive: [1] | [2] | [3] | [9] | [8]
active: [4] 21.4 µM | [5] 3.28 µM | [6] 0.204 µM

O=C=NCCCCCCN=C=O
inactive: [1] | [2] | [4] | [5] | [6] | [7] | [8]

CCCCCCCCCCCO
inactive: [6]
active: [1] 166 µM | [2] 36.8 µM | [4] 34.2 µM | [5] 62.9 µM | [10] 159 µM | [8] 179 µM

CCCCOC(=O)c1ccc(O)cc1
active: [5] 39.9 µM and 54 µM and 27.3 µM
inactive: [1] | [2] | [4] | [5] | [6] | [9] | [8]

C[C@]12CC[C@@H]3c4ccc(O)cc4CC[C@H]3[C@@H]1CC[C@H]2O
active: [4] 9.12 µM | [6] 4.02 µM [middle of 4 runs]
inactive: [1] | [2] | [3] | [5] | [9] | [7] | [10] | [8]

Cc1cc2c(cc1C(F)(F)F)N(C(=O)Nc1ccc(Oc3cccnc3C)nc1)CC2
inactive: [1] | [2] | [5] | [6] | [9] | [10]
active: [4] 9.22 µM

O=C(O)c1ccccc1-n1cc(C(=O)O)c(=O)c2cc(Nc3c(F)cc(F)cc3Cl)c(Cl)cc21
inactive: [1] | [2] | [3] | [4] | [6] | [9] | [7] | [10]

Clc1cc(Cl)c2c(c1)N=C1CCCCCN1C2
inactive: [1] | [2] | [4] | [9] | [10] | [8]
active: [5] 16.1 µM | [6] 20.2 µM

CCCCCc1ccc(N)cc1
inactive: [1] | [2] | [5] | [6] | [8]
active: [4] 6.3 µM | [5] 100 µM and 34 µM

O=CCCCC=O
inactive: [1] | [2] | [5] | [6] | [7] | [10] | [8]
active: [4] 25.1 µM

O=C(Nc1ccc(Cl)cc1)Nc1ccc(Cl)c(Cl)c1
active: [4] 2.04 µM
inactive: [1] | [2] | [5] | [6] | [9] | [8]

CO[C@H]1/C=C/O[C@@]2(C)Oc3c(C)c(O)c4c(O)c(c(/C=N/N5CCN(C)CC5)c(O)c4c3C2=O)NC(=O)/C(C)=C\C=C\[C@H](C)[C@H](O)[C@@H](C)[C@@H](O)[C@@H](C)[C@H](OC(C)=O)[C@@H]1C
inactive: [1] | [2] | [3] | [4] | [5] | [10] | [8]

CCCCCCCCOC(=O)c1cc(O)c(O)c(O)c1
active: [1] 39.7 µM | [2] 35.5 µM | [4] 17 µM | [5] 39.8 µM | [6] 6.39 µM
inactive: [9] | [7] | [8]

CCCCCCCCCCCCO
active: [2] 36.2 µM | [4] 30.2 µM
inactive: [1] | [3] | [6] | [9] | [7] | [10] | [8]

CCCCCCCCOc1ccc(C(=O)c2ccccc2)c(O)c1
active: [4] 30.1 µM
inactive: [1] | [2] | [3] | [5] | [6] | [9] | [7] | [8]

CC(C)(O)c1ccc(CNC(=O)c2cccnc2Oc2ccc3nonc3c2)cc1
inactive: [1] | [2] | [4] | [9] | [10] | [8]
active: [5] 27 µM | [6] 10.5 µM

COc1cc(C(=O)NC2CCN(C)CC2)ccc1Nc1ncc2c(n1)N(C1CCCC1)CC(F)(F)C(=O)N2C
inactive: [2] | [5] | [6] | [7] | [10] | [8]
active: [1] 3.45 µM | [4] 3.69 µM

CCCOC(=O)c1cc(O)c(O)c(O)c1
inactive: [1] | [2] | [6] | [9]
active: [4] 10.5 µM | [5] 31.8 µM

CCN(Cc1cccnc1)C(=O)c1cccc(Cl)c1[C@]1(C)C(=O)N(Cc2ccc(OC)cc2OC)c2ccc(Cl)cc21
inactive: [1] | [2] | [5] | [9] | [8]
active: [4] 5.12 µM | [6] 0.0262 µM

O=C1c2ccccc2C(=O)N1CCc1noc(-c2ccc(CN3CCCCCC3)s2)n1
inactive: [1] | [2] | [4] | [5] | [10] | [8]
active: [6] 2.72 µM

Cc1cc(F)ccc1-c1cc(N2CC[C@@H](O)[C@H]2CO)ncc1N(C)C(=O)C(C)(C)c1cc(C(F)(F)F)cc(C(F)(F)F)c1
active: [2] 12.8 µM | [4] 5.65 µM | [6] 1.14 µM
inactive: [1] | [5] | [8]

CCCCOC(=O)CC(CC(=O)OCCCC)(OC(C)=O)C(=O)OCCCC
inactive: [1] | [2] | [6] | [8]
active: [4] 31.5 µM | [5] 16.2 µM and 8.69 µM | [6] 3.1 µM

OC12N=C(c3ccccc3)SC1Cc1cc(Cl)ccc12 (configuration not stated)
inactive: [1] | [2] | [7] | [10] | [8]
active: [4] 31.5 µM | [5] 0.03 µM | [6] 2.41 µM

OCCO
inactive: [1] | [2] | [3] | [4] | [6] | [9] | [7] | [8]

O=c1c(-c2ccc(O)cc2)coc2cc(O)cc(O)c12
inactive: [1] | [2] | [3] | [6] | [9] | [7] | [10] | [8]
active: [4] 8.1 µM | [5] 32.7 µM [middle of 4 runs] | [6] 24.2 µM | [7] 27.4 µM | [10] 26.5 µM

Reference: PubChem BioAssay (EPA / NIEHS)
